Entries with a potency or affinity are not part of this list. Activity calls are given as the source filed them. No rule for the calls is given here.

Drawing on PubChem BioAssay AID504942 (Broad Institute, 2011), this text covers outcome for 1 molecule.

This experiment in a line: toxicity to human HeLa cells – cell-based, 48 h, plate reader, cherry-picks, cytotoxicity control, dose response (AID 504942). The conditions noted are these: series mostly up to 38 µM.

On to `N#CC1C(C#N)C2CCC1C1C2N1c1ccccc1` (stereo unspecified), for which the result was inactive.
